TGFb SMAD3 inh: qHTS for Inhibitors of TGF-b; HepG2 CAGA-GFP TGF-b/SMAD3 reporter, GFP fluorescence, 18 h; TGF-beta stimulated, 500 pg/mL final; Potency, µM (top dose mostly 46.1 µM), without a hit: at the top dose activity, negative = inhibition, actives largely listed as inhibitors; 410,000 compounds, 1.2% hits; note: potency is the fitted concentration of half-maximal effect; % is set by controls: 0 for no effect and ±100 for the full control effect; nearly all actives have a fitted effect of over 65% in size
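TGF-beta reporter screen: HEPG2 CAGA-GFP, 1% FBS, 500 pg/mL TGF-beta final, 18 h; per-cell GFP summed per well; curves fitted and categorized by class.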
HepG2 viability: qHTS for Inhibitors of TGF-b: Cytotox Counterscreen | 410,000 compounds, 0.76% hits | HepG2 CAGA-GFP viability, ATP luminescence, 18 h | Potency, µM (top dose mostly 46.1 µM), without a hit: at the top dose activity change, negative = cytotoxicity, actives largely listed as cytotoxic; note: potency is the fitted concentration of half-maximal effect
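HepG2 CAGA-GFP cells (1000/well, DMEM with 1% FBS) received compound, then TGF-beta at 500 pg/mL final, and were incubated 18 hours at 37 degrees C. Viability was read by CellTiter-Glo luminescence. Media-only wells were set as complete cell-killing and DMSO as no toxicity.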
TDP1 cell CPT: qHTS for Inhibitors of human tyrosyl-DNA phosphodiesterase 1 (TDP1): qHTS in cells in presence of CPT. 420,000 compounds, 12% hits. Potency, µM (series often up to 46.2 µM), inactives show at the highest dose activity change, negative = growth inhibition, actives largely listed as inhibitors. chicken DT40 Tdp1-/-;hTDP1 cells + 20 nM CPT, ATP luminescence, 48 h; note: potency is the fitted concentration of half-maximal effect; % is set by controls: 0 for no effect and ±100 for the full control effect; nearly all actives have a fitted effect of over 55% in size
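Chicken DT40 Tdp1-/- cells complemented with human TDP1, 400 cells/well, exposed to compounds plus 20 nM camptothecin for at least 48 h at 37 C; viability read as ATP content by CellTiter-Glo luminescence.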
IL1B secr inh: qHTS for Inhibitors of Inflammasome Signaling: IL-1-beta AlphaLISA Primary Screen; activity change, % at 57.5 µM; 360,000 compounds, 4.7% hits; THP-1 LPS/ATP IL-1B secretion, AlphaLISA, 16 h; hits give low values; in the data active = activity change below about -50%; inconclusive = mostly about -30% to -49%; note: % is set by controls: 0 for no effect and ±100 for the full control effect
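THP-1 cells pretreated 1 hr with compounds (up to 57.5 uM final), then stimulated with LPS (250 ng/mL final) plus ATP (1.25 mM final); secreted IL-1B measured by AlphaLISA after 16 hr, decreased signal indicating inhibition.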
ASM inhibitor: Inhibitors of Secretory Acid Sphingomyelinase (S-ASM): qHTS; Sphingomyelin phosphodiesterase (Homo sapiens), P17405; placental ASM, HMU-PC fluorogenic substrate, 60 min; Potency, µM (highest dose often 57.5 µM), for inactives: at the highest dose activity change, negative = inhibition, usual class: inhibitors; 340,000 compounds, 0.006% hits; note: potency is the fitted concentration of half-maximal effect
Target sequence (P17405 47-631 limits assumed): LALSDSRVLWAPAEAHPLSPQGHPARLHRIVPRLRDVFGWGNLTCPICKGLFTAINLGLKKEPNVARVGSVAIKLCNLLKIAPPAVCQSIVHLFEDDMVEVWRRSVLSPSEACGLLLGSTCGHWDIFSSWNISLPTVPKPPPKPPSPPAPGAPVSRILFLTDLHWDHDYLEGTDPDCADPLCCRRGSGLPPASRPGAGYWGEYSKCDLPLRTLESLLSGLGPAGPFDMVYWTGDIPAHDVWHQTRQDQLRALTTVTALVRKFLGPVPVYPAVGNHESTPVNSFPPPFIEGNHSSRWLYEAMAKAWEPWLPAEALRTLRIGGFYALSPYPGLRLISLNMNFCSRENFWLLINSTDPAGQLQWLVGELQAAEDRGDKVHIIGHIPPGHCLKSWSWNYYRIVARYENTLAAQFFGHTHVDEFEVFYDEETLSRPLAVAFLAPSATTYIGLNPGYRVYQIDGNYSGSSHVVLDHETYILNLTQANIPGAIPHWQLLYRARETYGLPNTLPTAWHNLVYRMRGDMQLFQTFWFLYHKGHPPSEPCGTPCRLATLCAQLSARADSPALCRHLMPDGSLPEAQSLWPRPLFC
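Steps: dispense placental human ASM, pin compound, wait 10 min at room temperature, add HMU-PC0 substrate at 9 uM final, incubate 60 min at 37 °C, add stop solution raising pH to 10, read fluorescence.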
TDP1 cell noCPT: qHTS for Inhibitors of human tyrosyl-DNA phosphodiesterase 1 (TDP1): qHTS in cells in absence of CPT. DT40 Tdp1-/- hTDP1 cells, no CPT, ATP luminescence, 48 h. Potency, µM (series often up to 46.2 µM), for inactives: at the highest dose activity change, negative = growth inhibition, hits mostly inhibitors. 420,000 compounds, 15% hits; note: potency is the fitted concentration of half-maximal effect; % is set by controls: 0 for no effect and ±100 for the full control effect; nearly all actives have a fitted effect of over 55% in size
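Growth kinetics read by CellTiter-Glo luminescence after ≥48 hr at 37 °C. Cells: DT40 Tdp1-/- stably carrying human TDP1, 400 per well, compound exposure in the absence of CPT (DMSO vehicle).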
An asterisk follows results filed as active; [ ] = remark or other dose. Shown are actives, neighbours in structure and some others; about 19% of the full set was active somewhere. Unless noted, calls come from the whole dose curve; as a rule, active = well fitted curve in the direction sought with a large enough effect; inconclusive = small, poorly fitted or top-dose-only effect, or another doubt; inactive = no such curve, though single readings can be large; an effect the other way counts as inactive or inconclusive.

What do the screens show for `COc1ccccc1C(=O)c1cc2ccc(O)cc2oc1=O`?
TGFb SMAD3 inh: -10%; HepG2 viability: -3%; TDP1 cell CPT: -16%; IL1B secr inh: 13; ASM inhibitor: 31%; TDP1 cell noCPT: 3%

What do the screens show for `COc1ccc(NC(=O)c2cc(-c3cc(Cl)ccc3OC)n[nH]2)c(OC)c1`?
TGFb SMAD3 inh: -3%; HepG2 viability: -28%; TDP1 cell CPT: 23µM*; IL1B secr inh: inconclusive; TDP1 cell noCPT: inconclusive

How did CC(C)C[C@H](N)c1nnc(S(=O)(=O)Cc2cccc(F)c2)o1 do in these assays?
TGFb SMAD3 inh: 18µM*; HepG2 viability: -90%; TDP1 cell CPT: 5.8µM*; IL1B secr inh: inconclusive; ASM inhibitor: 2%; TDP1 cell noCPT: 5.8µM*

Results for Cc1ncc2c(c1CNC(=O)CN1CCCCC1)CCN(C(=O)c1ccc(F)cc1Cl)C2 ?
TDP1 cell CPT: 6%[9.04 µM]; TDP1 cell noCPT: -15%

How did O=C(NCc1cccnc1)c1cc(C2CCCCN2S(=O)(=O)c2cccc3cccnc23)on1 (centres undefined) do in these assays?
TGFb SMAD3 inh: 4%; HepG2 viability: -6%; TDP1 cell CPT: 12µM*; IL1B secr inh: 20; TDP1 cell noCPT: inconclusive

What do the screens show for `COCCCNC(=O)c1csc([C@H]2C[C@H](O)[C@@H](CO)O2)n1`?
TGFb SMAD3 inh: 15%; HepG2 viability: -1%; TDP1 cell CPT: 0%; IL1B secr inh: 3; TDP1 cell noCPT: 5%

Results for O=C(O)c1ccccc1C(=O)Nc1ccc(-n2nccc2C(F)(F)F)cc1 ?
TGFb SMAD3 inh: 35%; HepG2 viability: 7%; TDP1 cell CPT: 1%; IL1B secr inh: 0; ASM inhibitor: 8%; TDP1 cell noCPT: -4%

What do the screens show for `NC(=O)c1nn2c(C(F)(F)F)cc(-c3ccc(Br)cc3)nc2c1Cl`?
TGFb SMAD3 inh: 38%; HepG2 viability: -2%; TDP1 cell CPT: inconclusive; TDP1 cell noCPT: inconclusive

Results for Cc1ccc(C(=O)NCCONC(=O)c2ccc(C)cc2)cc1 ?
TGFb SMAD3 inh: -3%; HepG2 viability: -6%; TDP1 cell CPT: 3%; IL1B secr inh: 21; ASM inhibitor: 2%; TDP1 cell noCPT: 5%

How did CCn1c(-c2ccccc2F)nc2cc(NC(C)=O)cc(C(=O)N3CCCC3c3nccs3)c21 (centres undefined) do in these assays?
TDP1 cell CPT: 7%[9.04 µM]; TDP1 cell noCPT: 2%

What do the screens show for `COc1cccc(/C=N/NC(=O)CN2CC(c3ccccc3)CC2=O)c1O` (centres undefined)?
TGFb SMAD3 inh: -15%; HepG2 viability: -17%; TDP1 cell CPT: inconclusive; IL1B secr inh: 92; ASM inhibitor: 14%; TDP1 cell noCPT: 18µM*

What do the screens show for `CCn1c(SCC(=O)N2CCc3ccccc3C2)nc2sc(C)c(C)c2c1=O`?
TGFb SMAD3 inh: -10%; HepG2 viability: -19%; TDP1 cell CPT: inconclusive; IL1B secr inh: 15; ASM inhibitor: -14%; TDP1 cell noCPT: 21µM*

Results for CSC1=NC2(CC(c3ccccc3)Oc3cc(O)ccc32)CC(C)(C)N1 (centres undefined) ?
TGFb SMAD3 inh: -12%; HepG2 viability: -40%; TDP1 cell CPT: 23µM*; IL1B secr inh: 1; ASM inhibitor: 1%; TDP1 cell noCPT: 21µM*

What do the screens show for `Cc1ccc(OCC(=O)N2N=C(c3cccnc3)CC2(O)C(F)(F)F)cc1C` (centres undefined)?
TGFb SMAD3 inh: -16%; HepG2 viability: -1%; TDP1 cell CPT: 16µM*; IL1B secr inh: -6; ASM inhibitor: -3%; TDP1 cell noCPT: inconclusive

How did COc1ccc(C2=NN(C(=O)c3cccs3)C(c3ccccc3OC)C2)cc1OC (centres undefined) do in these assays?
TGFb SMAD3 inh: -6%; HepG2 viability: -2%; TDP1 cell CPT: inconclusive; IL1B secr inh: -84*; ASM inhibitor: -7%; TDP1 cell noCPT: inconclusive

What do the screens show for `ClCc1nc2ccccc2c2ccccc12`?
TGFb SMAD3 inh: inconclusive; HepG2 viability: -7%; TDP1 cell CPT: 4.1µM*; IL1B secr inh: -8; ASM inhibitor: -15%; TDP1 cell noCPT: 2.6µM*

How did COc1ccc(NCc2cc3cc4c(cc3n(CC(=O)Nc3ccc(C)c(C)c3)c2=O)OCO4)cc1 do in these assays?
TGFb SMAD3 inh: 0%; HepG2 viability: -4%

How did O=C(C(Cc1ccccc1)N1C(=O)c2ccccc2C1=O)N1c2ccccc2CCc2ccccc21 (centres undefined) do in these assays?
TGFb SMAD3 inh: inconclusive; HepG2 viability: -6%; TDP1 cell CPT: 12µM*; IL1B secr inh: -18; ASM inhibitor: -5%; TDP1 cell noCPT: 6.5µM*

How did Cc1cccc(C(=O)Nc2ccc3nc(SCC(=O)N4CCCC4)sc3c2)c1 do in these assays?
TGFb SMAD3 inh: 0%; HepG2 viability: -34%; TDP1 cell CPT: inconclusive; TDP1 cell noCPT: 16µM*

How did COc1ccccc1N(C(=O)c1snc(C(N)=O)c1N)C(C(=O)NC1CCCCC1)c1cccc(OC)c1OC (centres undefined) do in these assays?
TGFb SMAD3 inh: -13%; HepG2 viability: 5%; TDP1 cell CPT: inconclusive; IL1B secr inh: 0; ASM inhibitor: inactive; TDP1 cell noCPT: 16µM*

How did c1ccc(-c2noc(-c3ccncc3)n2)nc1 do in these assays?
TGFb SMAD3 inh: 13%; HepG2 viability: 10µM*; TDP1 cell CPT: inconclusive; IL1B secr inh: -5; ASM inhibitor: 5%; TDP1 cell noCPT: inconclusive

How did Cc1[nH]n2cnnc2c(=O)c1Br do in these assays?
TGFb SMAD3 inh: -1%; HepG2 viability: 4%; TDP1 cell CPT: -6%; IL1B secr inh: 25; ASM inhibitor: 3%; TDP1 cell noCPT: -20%

How did CCOC(=O)C1(Cc2cccc(OC)c2)CCCN(C(=O)c2ccccc2C)C1 (centres undefined) do in these assays?
TGFb SMAD3 inh: -18%; HepG2 viability: -8%; TDP1 cell CPT: inconclusive; IL1B secr inh: 23; ASM inhibitor: 1%; TDP1 cell noCPT: 16µM*
